This note sets out measurements from PubChem BioAssay (NCATS).

Records with an inconclusive call do not appear. Entries that show only a call come without a potency. Calls of active or inactive are those of the source. Calls follow the shape of the dose curve; as a rule, active = well fitted curve in the direction sought with a large enough effect; inconclusive = small, poorly fitted or top-dose-only effect, or another doubt; inactive = no such curve, though single readings can be large; an effect the other way counts as inactive or inconclusive.

The target in test [1] is Aldehyde dehydrogenase, mitochondrial (Homo sapiens) (UniProt P05091). Kind of test: qHTS for Inhibitors of the Aldehyde Dehydrogenase Family (ALDH2) Primary screen (AID 2061308). Also: nearly all actives have a fitted effect of over 55% in size. In general terms: In qHTS, concentration-response curves come from the screen itself.
Test [2] addresses Retinaldehyde dehydrogenase 3 (Homo sapiens) (UniProt P47895). Kind of test: qHTS for Inhibitors of the Aldehyde Dehydrogenase Family (ALDH1A3) Primary screen (AID 2061315).

In the case of `CC(C)C(OC(=O)CNC(=O)c1ccccc1)C(=O)Nc1cc(C(F)(F)F)ccc1Cl` (stereo not given), the Potency entry in test [1] and in test [2] was “inactive” each time.

Turning to `Cc1cc(C)nc(NC(=S)N2CCN(c3ncnc4ccccc34)CC2)c1`, the Potency entry in test [1] and in test [2] was “inactive” each time.

For the compound `C=C1C[C@]23C[C@H]1CC[C@H]2C1=C[C@H]2OC(=O)[C@@](C)([C@H]1[C@@H]3C(=O)O)[C@H]2O`, the Potency result in test [1] and in test [2] was “inactive” throughout.

As for `C=Cc1nc(Nc2cc(F)cc(F)c2)nc(NC2CCCC2)n1`, the Potency result in test [1] and in test [2] was “inactive” in each case.

In the case of `CC(C)Nc1oc(-c2cccc3ccccc23)nc1C#N`, the Potency entry in test [1] and in test [2] was “inactive” each time.

Turning to `O=C(OCC#CCSc1nnc(-c2cccc3ccccc23)o1)c1cc2ccccc2o1`, the Potency entry in test [1] and in test [2] was “inactive” each time.

For `COc1ccc2c(c1)Oc1nc(-c3ccc(C)s3)nc(SCC(=O)Nc3cccc(C(=O)O)c3)c1C2`, the Potency entry in test [1] and in test [2] was “inactive” throughout.

Consider `FC(F)(F)c1cc(-c2ccc(CNc3nc(-c4ccccc4C(F)(F)F)nc4ccccc34)cc2)cc(C(F)(F)F)c1`, for which the Potency entry in test [1] and in test [2] was “inactive” each time.

Consider `CC(C)(C)OC(=O)N1CCC(C(=O)Nc2ccc([S+](=O)([O-])Nc3nccs3)cc2)CC1`, for which the Potency result in test [1] and in test [2] was “inactive” in each case.

Turning to `Cc1ccc(S(=O)(=O)Nc2cnccc2C(=O)Nc2nc(-c3ccc(Cl)c(Cl)c3)cs2)cc1`, the Potency entry in test [1] and in test [2] was “inactive” in each case.

As to `CN(CCc1ccco1)c1ncnc2ccc(-c3ccc4c(c3)OCO4)cc12`, the Potency result in test [1] and in test [2] was “inactive” in each case.

For the compound `CC(=O)NC(c1cc(F)c2cccnc2c1O)C1CC1` (stereo not given), the Potency result in test [1] and in test [2] was “inactive” each time.

On to `CCOC(=O)c1nc(NCc2ccccc2)sc1C`, for which the Potency entry in test [1] and in test [2] was “inactive” in each case.

With `Fc1cc(F)cc(Nc2nc(Cl)nc(NC3CCCC3)n2)c1`, the Potency result in test [1] and in test [2] was “inactive” in each case.

In the case of `COc1ccccc1NC(=O)c1ccc2ccccc2c1`, the Potency entry in test [1] and in test [2] was “inactive” each time.

With `CCC1C(=O)N(C)c2cnc(Nc3ccc(C(=O)NC4CCN(C)CC4)cc3OC)nc2N1C1CCCC1` (stereo not given), the Potency entry in test [1] and in test [2] was “inactive” throughout.

With `Cc1ccc(CNc2nc(-c3ccccc3C(F)(F)F)nc3ccccc23)s1`, the Potency entry in test [1] and in test [2] was “inactive” each time.

Take `Oc1cc(Nc2ccncc2)cc2cccnc12`: the Potency entry in test [1] and in test [2] was “inactive” each time.

Turning to `S=c1[nH]c2ccccc2n1CCc1ccccc1`, the Potency entry in test [1] and in test [2] was “inactive” in each case.

Regarding `COc1cccc(-c2nnc3n2N=C(c2c(OC)cccc2OC)CS3)c1`, the Potency result in test [1] and in test [2] was “inactive” each time.

With `Cc1ccc(S(=O)(=O)Nc2cnccc2C(=O)Nc2nc(-c3ccc(C)c(C)c3)cs2)cc1`, the Potency result in test [1] and in test [2] was “inactive” each time.

As to `Cc1cc2c(s1)c1cnn(Cc3ccc4ccccc4c3)c(=O)c1n2C`, the Potency entry in test [1] and in test [2] was “inactive” throughout.

As to `O=S1(=O)N=C(Oc2ccccc2-c2ccccc2)c2ccccc21`, the Potency result in test [1] and in test [2] was “inactive” each time.

Take `O=C1c2ccccc2C(=O)N1c1cccc2ncccc12`: the Potency entry in test [1] and in test [2] was “inactive” throughout.

Consider `O=C(Nc1ccc2ccccc2c1)Nc1nnc(-c2ccccc2F)s1`, for which the Potency result in test [1] and in test [2] was “inactive” each time.

For the compound `N#Cc1cccc(Nc2ncc(-c3cccc4ccccc34)o2)c1`, the Potency result in test [1] and in test [2] was “inactive” in each case.

On to `Nc1cccc(-c2ccc(NC(=O)c3cccs3)cn2)c1`, for which the Potency result in test [1] and in test [2] was “inactive” throughout.

In the case of `Cc1cc(C)nc(NC(=S)N2CCN(c3cccc4nccn34)CC2)c1`, the Potency entry in test [1] and in test [2] was “inactive” throughout.

In the case of `Nc1nc(NCc2ccc(-c3ccnc(C(F)(F)F)c3)cc2)c2ccccc2n1`, the Potency entry in test [1] and in test [2] was “inactive” in each case.

`Cc1ccc(NS(=O)(=O)c2cc3c(cc2N2CCCCC2)NC(=O)CC3)cc1C`: the Potency result in test [1] and in test [2] was “inactive” in each case.

On to `Cc1ccc(S(=O)(=O)Nc2cnccc2C(=O)Nc2nc(-c3cccc(C)c3)cs2)cc1`, for which the Potency result in test [1] and in test [2] was “inactive” in each case.

Regarding `COc1ccc(Nc2nn3c(=O)c4ccccc4nc3s2)cc1`, the Potency entry in test [1] and in test [2] was “inactive” throughout.

As to `O=[N+]([O-])c1ccc([S+](=O)([O-])N2CCN([S+](=O)([O-])c3ccc4c(c3)OCCO4)CC2)c([N+](=O)[O-])c1`, the Potency result in test [1] and in test [2] was “inactive” in each case.

As for `O=S(=O)(Nc1nc(CN2CCOCC2)nc2sc3c(c12)CCCC3)c1ccc2ccccc2c1`, the Potency result in test [1] and in test [2] was “inactive” throughout.

Regarding `CCN1CCC[C@@H]1CNC(=O)c1ccc2c(c1)NC(=O)/C(=C/c1ccccc1F)S2`, the Potency entry in test [1] and in test [2] was “inactive” each time.

As for `COc1ccc(C2=Nn3c(nnc3-c3ccccc3F)SC2)cc1OC1CCCC1`, the Potency entry in test [1] and in test [2] was “inactive” throughout.

In the case of `CC1CCC2C(C)(C)C(O)CCC2(C)C12Cc1c(O)cc3c(c1O2)C(N)=NC3` (stereo not given), the Potency entry in test [1] and in test [2] was “inactive” each time.

On to `CC(=O)NC(c1cc(Cl)c2cccnc2c1O)C(C)C` (stereo not given), for which the Potency entry in test [1] and in test [2] was “inactive” throughout.

As for `O=S(=O)(c1ccc2c(c1)OCCO2)N1CCN(S(=O)(=O)c2ccc3nc(Cl)c(Cl)nc3c2)CC1`, the Potency result in test [1] and in test [2] was “inactive” in each case.

On to `O=C(NC1CCCc2c1cnn2-c1ccc(F)cc1F)C1CCCCN1` (stereo not given), for which the Potency entry in test [1] and in test [2] was “inactive” in each case.
